Test results published in PubChem BioAssay (Tox21).
Values joined by “and” are separate entries in the source; they are usually repeats but may differ in a detail not shown here. Identical values can stand only once. Inconclusive results are not listed. Entries that show only a call come without a potency. Active and inactive are the calls of the source. Unless noted, calls follow the shape of the dose curve; as a rule, active = well fitted curve in the direction sought with a large enough effect in the repeat runs; inconclusive = weak or mixed curves; inactive = no such curve, though single readings can be large; an effect the other way counts as inactive or inconclusive.

What was measured:
[1] = qHTS assay for small molecule agonists of the p53 signaling pathway (AID 651631; calls by dose curve; also: nearly all actives have a fitted effect of over 15% in size; also: potency is read from the fitted curve at half-maximal effect)
Procedure, shortened: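 Quantitative high-throughput format: 4,000 p53RE-bla HCT-116 cells/well, 5 h pre-incubation, 16 h compound exposure at 37 °C, 2 h room-temperature substrate step, fluorescence intensity measured.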

[2] = qHTS assay for small molecules that induce genotoxicity in human embryonic kidney cells expressing luciferase-tagged ATAD5 (AID 651632); also: nearly all actives have a fitted effect of over 15% in size
Procedure, shortened: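 A rise in luciferase signal from ATAD5-tagged HEK293T cells marks genetic stress. Cells were exposed to compounds for 16 hr at 37C, 5% CO2, then luciferase was quantified after a 30 min room-temperature incubation with Amplite.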

[3] = qHTS assay for small molecule agonists of the p53 signaling pathway - cell viability (AID 651633; calls by dose curve;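 also: p53RE-bla HCT reporter cells with a stable beta-lactamase p53 reporter; series mostly up to about 83 µM; nearly all actives have a fitted effect of over 30% in size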)
Procedure, shortened: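 p53RE-bla cells were treated with compound for 16 hours at 37 C. Cytotoxicity was then measured as CellTiter-Glo luminescence after 30 min at room temperature.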

[4] = qHTS assay for small molecules that induce genotoxicity in human embryonic kidney cells expressing luciferase-tagged ATAD5 - cell viability (AID 651634; calls by dose curve; also: nearly all actives have a fitted effect of over 25% in size)
Procedure, shortened: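 Cytotoxicity counter-readout: after 15.5 hr compound treatment at 37C, live-cell protease activity in ATAD5-luciferase HEK293T cells measured by CellTiter-Fluor fluorescence, 30 min development at 37C.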

[5] = qHTS assay for small molecule disruptors of the mitochondrial membrane potential - cell viability (AID 720634; calls by dose curve;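 also: human HepG2 liver cancer cells; series mostly up to about 83 µM; nearly all actives have a fitted effect of over 20% in size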)
Procedure, shortened: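 Cytotoxicity was quantified from ATP content by CellTiter-Glo luminescence in the same wells as the MMP dye read-out. HepG2 (2,000 cells/well) were plated overnight and exposed to compounds for 1 hr at 37 C.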

[6] = qHTS assay for small molecule disruptors of the mitochondrial membrane potential (AID 720635); also: potency is read from the fitted curve at half-maximal effect
Procedure, shortened: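 HepG2 cells exposed to compound 1 hr at 37C, then Mito-MPS dye 30 min. Ratio read of aggregate (540/590 nm) versus monomer (490/535 nm) fluorescence.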

[7] = qHTS assay to test for compound auto fluorescence at 590 nm (red) in HepG2 cells (AID 720674)
Procedure, shortened: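 Seeding: 2,000 HepG2 cells/well, MEM/10% FBS, overnight 37 C. Dosing: compound vs DMSO. Incubation: 1 hr, 37 C, 5% CO2. Read: fluorescence 540 ex/590 em, Rose Bengal sodium as red reference.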

[8] = qHTS assay to test for compound auto fluorescence at 535 nm (green) in HepG2 cells (AID 720675)
[9] = qHTS assay to test for compound auto fluorescence at 460 nm (blue) in HEK293 cells (AID 720678)
Procedure, shortened: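 HEK293 cells (2,000/well, medium with 10% dialyzed FBS) attached 4-5 hr, then exposed to compound overnight at 37C, 5% CO2. Blue fluorescence read at 405/460 nm, with triamterene as reference fluorophore.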

[10] = qHTS assay to test for compound auto fluorescence at 590 nm (red) in HEK293 cells (AID 720679)
Procedure, shortened: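 HEK293 cells (2,000/well, 10% dialyzed FBS) attached 4-5 hr, then dosed with compound or DMSO and incubated overnight at 37C, 5% CO2. Red fluorescence read at 540/590 nm, Rose Bengal sodium as reference fluorophore.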

[11] = qHTS assay to test for compound auto fluorescence at 535 nm (green) in HEK293 cells (AID 720680)
[12] = qHTS assay to test for compound auto fluorescence at 460 nm (blue) in HEK293 cell free culture (AID 720681)
Procedure, shortened: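 Compounds were added to cell-free DMEM with 10% FBS and fluorescence read directly. The blue channel used 405 nm excitation and 460 nm emission, with triamterene as the reference fluorophore.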

[13] = qHTS assay to test for compound auto fluorescence at 535 nm (green) in HEK293 cell free culture (AID 720682)
Procedure, shortened: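 Measurement is a direct plate read of green fluorescence (485 nm in, 535 nm out) after compound addition to serum-supplemented DMEM lacking cells, with fluorescein used to express intensities.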

[14] = qHTS assay to test for compound auto fluorescence at 590 nm (red) in HEK293 cell free culture (AID 720683)
Procedure, shortened: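 Cell-free wells of DMEM with 10% FBS received compound, and intrinsic fluorescence was read at excitation/emission 540/590 nm. Values expressed as equivalence to Rose Bengal sodium.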

[15] = qHTS assay to test for compound auto fluorescence at 590 nm (red) in HepG2 cell free culture (AID 720684)
Procedure, shortened: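 Rose Bengal sodium served as the reference for red signal. Test compounds were dispensed into serum-containing MEM (10% FBS) without cells, and plates were read at 540/590 nm.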

[16] = qHTS assay to test for compound auto fluorescence at 460 nm (blue) in HepG2 cell free culture (AID 720685)
Procedure, shortened: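 Cell-free plates of MEM plus 10% FBS received 23 nL compound or DMSO vehicle; blue-channel (405/460 nm) intensity scored against triamterene as reference fluorophore.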

[17] = qHTS assay to test for compound auto fluorescence at 535 nm (green) in HepG2 cell free culture (AID 720686)
[18] = qHTS assay to test for compound auto fluorescence at 460 nm (blue) in HepG2 cells (AID 720687)
Procedure, shortened: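 HepG2 cells in MEM with 10% FBS, attached overnight at 37 C, were exposed to compound or DMSO for 1 hr at 37 C, 5% CO2. Blue fluorescence was read at 405/460 nm, with triamterene as reference fluorophore.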

[19] = target: Glucocorticoid receptor (Homo sapiens) (UniProt P04150); experiment: qHTS assay to identify small molecule agonists of the glucocorticoid receptor (GR) signaling pathway (AID 720691; active = well fitted activation curve with a large enough effect in the signal ratio in the repeat runs, not every such curve was filed as active; the % refers to the signal ratio)
Chain of Glucocorticoid receptor (Homo sapiens) (P04150 whole entry, looked up): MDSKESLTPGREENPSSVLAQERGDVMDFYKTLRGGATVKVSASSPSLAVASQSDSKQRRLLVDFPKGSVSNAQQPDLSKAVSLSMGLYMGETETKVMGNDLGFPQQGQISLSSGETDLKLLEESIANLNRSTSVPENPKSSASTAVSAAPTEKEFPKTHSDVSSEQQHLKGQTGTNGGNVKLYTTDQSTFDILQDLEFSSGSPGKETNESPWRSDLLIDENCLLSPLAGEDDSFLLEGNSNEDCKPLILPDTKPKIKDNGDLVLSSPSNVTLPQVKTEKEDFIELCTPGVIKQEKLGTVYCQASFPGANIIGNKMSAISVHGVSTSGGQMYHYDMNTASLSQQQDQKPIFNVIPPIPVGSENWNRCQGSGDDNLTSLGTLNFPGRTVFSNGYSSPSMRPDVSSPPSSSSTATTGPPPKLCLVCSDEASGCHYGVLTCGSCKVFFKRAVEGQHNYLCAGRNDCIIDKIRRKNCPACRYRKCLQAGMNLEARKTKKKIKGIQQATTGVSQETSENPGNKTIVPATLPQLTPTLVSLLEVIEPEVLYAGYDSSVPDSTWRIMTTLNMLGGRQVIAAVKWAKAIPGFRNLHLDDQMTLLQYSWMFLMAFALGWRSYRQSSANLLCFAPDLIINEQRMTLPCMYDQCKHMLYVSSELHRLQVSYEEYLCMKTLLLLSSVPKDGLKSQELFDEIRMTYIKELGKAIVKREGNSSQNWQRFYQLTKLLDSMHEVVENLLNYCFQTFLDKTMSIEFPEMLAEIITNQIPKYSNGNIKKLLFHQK
Procedure, shortened: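 Agonist-mode qHTS in HeLa cells stably expressing a glucocorticoid-response-element beta-lactamase reporter. Fluorescence intensity read with FRET substrate (2 h, room temperature) after 18 h compound treatment at 37 C.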

[20] = target: Glucocorticoid receptor (Homo sapiens) (UniProt P04150); experiment: qHTS assay to identify small molecule antagonists of the glucocorticoid receptor (GR) signaling pathway (AID 720692; active = well fitted inhibition curve with a large enough effect in the signal ratio in the repeat runs, not every such curve was filed as active; the % refers to the signal ratio)
Procedure, shortened: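 Inhibition of dexamethasone-driven (5 nM final) beta-lactamase expression was measured in GRE-reporter HeLa cells over 18 h at 37C. Fluorescence was read after 2 h with the B/G FRET substrate at room temperature.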

NC(=O)c1ncn([C@@H]2O[C@H](CO)[C@@H](O)[C@H]2O)n1
Potency [1]: 13.3 µM (active) and 64.4 µM (active) | Potency [2]: inactive | Potency [3]: inactive | Potency [4]: inactive | Potency [5]: inactive | Potency [6]: inactive | outcome [7]: inactive | outcome [8]: inactive | Potency [9]: inactive | outcome [10]: inactive | outcome [11]: inactive | Potency [12]: inactive | outcome [13]: inactive | outcome [14]: inactive | outcome [15]: inactive | Potency [16]: inactive | outcome [17]: inactive | Potency [18]: inactive | outcome [19]: inactive | Potency [20]: inactive

Oc1ccc(Cc2ccccc2O)cc1
Potency [1]: inactive | Potency [2]: inactive | Potency [3]: inactive | Potency [4]: inactive | Potency [5]: inactive | Potency [6]: 11 µM (active) and 27.3 µM (active) | outcome [7]: inactive | outcome [8]: inactive | Potency [9]: inactive | outcome [10]: inactive | outcome [11]: inactive | Potency [12]: inactive | outcome [13]: inactive | outcome [14]: inactive | outcome [15]: inactive | Potency [16]: inactive | outcome [17]: inactive | Potency [18]: inactive | outcome [19]: inactive | Potency [20]: inactive

Nc1cccc(C(F)(F)F)c1
Potency [1]: inactive | Potency [2]: inactive | Potency [3]: inactive | Potency [4]: inactive | Potency [5]: inactive | Potency [6]: inactive | outcome [7]: inactive | outcome [8]: inactive | Potency [9]: inactive | outcome [10]: inactive | outcome [11]: inactive | Potency [12]: inactive | outcome [13]: inactive | outcome [14]: inactive | outcome [15]: inactive | Potency [16]: inactive | outcome [17]: inactive | Potency [18]: inactive

CC(=O)OC[C@H]1O[C@@](COC(C)=O)(O[C@H]2O[C@H](COC(C)=O)[C@@H](OC(C)=O)[C@H](OC(C)=O)[C@H]2OC(C)=O)[C@@H](OC(C)=O)[C@@H]1OC(C)=O
Potency [1]: inactive | Potency [2]: inactive | Potency [3]: inactive | Potency [4]: inactive | Potency [5]: inactive | Potency [6]: inactive | outcome [7]: inactive | outcome [8]: inactive | Potency [9]: inactive | outcome [10]: inactive | outcome [11]: inactive | Potency [12]: inactive | outcome [13]: inactive | outcome [14]: inactive | outcome [15]: inactive | Potency [16]: inactive | outcome [17]: inactive | Potency [18]: inactive | outcome [19]: inactive | Potency [20]: inactive

CC(=O)CC(=O)N(C)C
Potency [1]: inactive | Potency [2]: inactive | Potency [3]: inactive | Potency [4]: inactive | Potency [5]: inactive | Potency [6]: inactive | outcome [7]: inactive | outcome [8]: inactive | Potency [9]: inactive | outcome [10]: inactive | outcome [11]: inactive | Potency [12]: inactive | outcome [13]: inactive | outcome [14]: inactive | outcome [15]: inactive | Potency [16]: inactive | outcome [17]: inactive | Potency [18]: inactive | outcome [19]: inactive | Potency [20]: inactive

Cc1ccc([N+](=O)[O-])cc1N
Potency [1]: inactive | Potency [2]: inactive | Potency [3]: inactive | Potency [4]: inactive | Potency [5]: inactive | Potency [6]: inactive | outcome [7]: inactive | outcome [8]: inactive | Potency [9]: inactive | outcome [10]: inactive | outcome [11]: inactive | Potency [12]: inactive | outcome [13]: inactive | outcome [14]: inactive | outcome [15]: inactive | Potency [16]: inactive | outcome [17]: inactive | Potency [18]: inactive

CN1CCCC1=O
Potency [1]: inactive | Potency [2]: inactive | Potency [3]: inactive | Potency [4]: inactive | Potency [5]: inactive | Potency [6]: inactive | outcome [7]: inactive | outcome [8]: inactive | Potency [9]: inactive | outcome [10]: inactive | outcome [11]: inactive | Potency [12]: inactive | outcome [13]: inactive | outcome [14]: inactive | outcome [15]: inactive | Potency [16]: inactive | outcome [17]: inactive | Potency [18]: inactive

O=C1OC(=O)c2c(Cl)c(Cl)c(Cl)c(Cl)c21
Potency [1]: inactive | Potency [2]: inactive | Potency [3]: inactive | Potency [4]: inactive | Potency [5]: inactive | Potency [6]: inactive | outcome [7]: inactive | outcome [8]: inactive | Potency [9]: inactive | outcome [10]: inactive | outcome [11]: inactive | Potency [12]: inactive | outcome [13]: inactive | outcome [14]: inactive | outcome [15]: inactive | Potency [16]: inactive | outcome [17]: inactive | Potency [18]: inactive

CC(C)c1ccc(C(C)C)cc1
Potency [1]: inactive | Potency [2]: inactive | Potency [3]: inactive | Potency [4]: inactive | Potency [5]: inactive | Potency [6]: inactive | outcome [7]: inactive | outcome [8]: inactive | Potency [9]: inactive | outcome [10]: inactive | outcome [11]: inactive | Potency [12]: inactive | outcome [13]: inactive | outcome [14]: inactive | outcome [15]: inactive | Potency [16]: inactive | outcome [17]: inactive | Potency [18]: inactive | outcome [19]: inactive | Potency [20]: inactive

CC(O)CNCC(C)O (stereo not given)
Potency [1]: inactive | Potency [2]: inactive | Potency [3]: inactive | Potency [4]: inactive | Potency [5]: inactive | Potency [6]: inactive | outcome [7]: inactive | outcome [8]: inactive | Potency [9]: inactive | outcome [10]: inactive | outcome [11]: inactive | Potency [12]: inactive | outcome [13]: inactive | outcome [14]: inactive | outcome [15]: inactive | Potency [16]: inactive | outcome [17]: inactive | Potency [18]: inactive

CCCCCC(C)=O
Potency [1]: inactive | Potency [2]: inactive | Potency [3]: inactive | Potency [4]: inactive | Potency [5]: inactive | Potency [6]: inactive | outcome [7]: inactive | outcome [8]: inactive | Potency [9]: inactive | outcome [10]: inactive | outcome [11]: inactive | Potency [12]: inactive | outcome [13]: inactive | outcome [14]: inactive | outcome [15]: inactive | Potency [16]: inactive | outcome [17]: inactive | Potency [18]: inactive | outcome [19]: inactive | Potency [20]: inactive

CC(=O)OCCC(C)C
Potency [1]: inactive | Potency [2]: inactive | Potency [3]: inactive | Potency [4]: inactive | Potency [5]: inactive | Potency [6]: inactive | outcome [7]: inactive | outcome [8]: inactive | Potency [9]: inactive | outcome [10]: inactive | outcome [11]: inactive | Potency [12]: inactive | outcome [13]: inactive | outcome [14]: inactive | outcome [15]: inactive | Potency [16]: inactive | outcome [17]: inactive | Potency [18]: inactive | outcome [19]: inactive | Potency [20]: inactive

COC(=O)OC
Potency [1]: inactive | Potency [2]: inactive | Potency [3]: inactive | Potency [4]: inactive | Potency [5]: inactive | Potency [6]: inactive | outcome [7]: inactive | outcome [8]: inactive | Potency [9]: inactive | outcome [10]: inactive | outcome [11]: inactive | Potency [12]: inactive | outcome [13]: inactive | outcome [14]: inactive | outcome [15]: inactive | Potency [16]: inactive | outcome [17]: inactive | Potency [18]: inactive | outcome [19]: inactive | Potency [20]: inactive

Cc1cc(C)cc(O)c1
Potency [1]: inactive | Potency [2]: inactive | Potency [3]: inactive | Potency [4]: inactive | Potency [5]: inactive | Potency [6]: inactive | outcome [7]: inactive | outcome [8]: inactive | Potency [9]: inactive | outcome [10]: inactive | outcome [11]: inactive | Potency [12]: inactive | outcome [13]: inactive | outcome [14]: inactive | outcome [15]: inactive | Potency [16]: inactive | outcome [17]: inactive | Potency [18]: inactive | outcome [19]: inactive | Potency [20]: inactive
